Experimental data: PubChem BioAssay (EPA / NIEHS)
Activity calls are given as the source filed them. How the source made its calls: active means hit-call score of the fitted dose curve at least 0.9, where 1 is the maximum; inactive means score below 0.9.

Experiments:
[1] = read-out: Interleukin-1 alpha (IL1a), IL1A (gene 3552); test: BSK_KF3CT_IL1a: BioMAP Diversity Plus: KF3CT Assay for Interleukin-1 alpha (IL1a) Biomarker Activity (AID 2283070); settings: primary human keratinocytes with fibroblasts; actives raise or lower the signal
In short: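 Primary skin co-culture (keratinocytes, foreskin fibroblasts), 24 h exposure; ELISA for IL-1a; bidirectional curve fit vs DMSO.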

[2] = read-out: TIMP metallopeptidase inhibitor 2 (TIMP2), TIMP2 (gene 7077); test: BSK_KF3CT_TIMP2: BioMAP Diversity Plus: KF3CT Assay for TIMP metallopeptidase inhibitor 2 (TIMP2) Biomarker Activity (AID 2283071); settings: primary human keratinocytes with fibroblasts; actives raise or lower the signal
In short: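 ELISA readout of TIMP-2 in keratinocyte plus foreskin fibroblast co-cultures (human skin primary cells), 24 h post-dose. Gain or loss of signal fitted relative to DMSO.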

[3] = read-out: Transforming growth factor beta 1 (TGFb1), TGFB1 (gene 7040); test: BSK_KF3CT_TGFb1: BioMAP Diversity Plus: KF3CT Assay for Transforming growth factor beta 1 (TGFb1) Biomarker Activity (AID 2283072); settings: primary human keratinocytes with fibroblasts; actives raise or lower the signal
In short: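 Read-out: ELISA for TGF-b1 in keratinocyte/foreskin fibroblast human skin co-culture, 24 h after dosing; bidirectional curve fit vs DMSO baseline; gain or loss of signal scored.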

[4] = read-out: C-C motif chemokine 2 (Homo sapiens) (UniProt P13500); test: BSK_KF3CT_MCP1: BioMAP Diversity Plus: KF3CT Assay for Monocyte Chemoattractant Protein 1 (MCP1/CCL2) Biomarker Activity (AID 2283073); settings: primary human keratinocytes with fibroblasts; actives raise or lower the signal
In short: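 ELISA readout of MCP-1 after 24 h chemical dosing of a human skin primary co-culture of keratinocytes and foreskin fibroblasts. Activity was fitted in both directions against DMSO.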

[5] = read-out: Matrix Metallopeptidase 9 (MMP9), MMP9 (gene 4318); test: BSK_KF3CT_MMP9: BioMAP Diversity Plus: KF3CT Assay for Matrix Metallopeptidase 9 (MMP9) Biomarker Activity (AID 2283074); settings: primary human keratinocytes with fibroblasts; actives raise or lower the signal
In short: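 ELISA read-out of MMP-9 at 24 h post-dosing in a co-culture of human skin keratinocytes and foreskin fibroblasts. Gain or loss of signal was fitted in both directions against DMSO.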

[6] = read-out: urokinase plasminogen activator (uPA), PLAU (gene 5328); test: BSK_KF3CT_uPA: BioMAP Diversity Plus: KF3CT Assay for urokinase plasminogen activator (uPA) Biomarker Activity (AID 2283075); settings: primary human keratinocytes with fibroblasts; actives raise or lower the signal
In short: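 Skin co-culture (keratinocytes + foreskin fibroblasts), human primary; 24 h post-dose; uPA by ELISA; gain/loss fit vs DMSO baseline.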

[7] = read-out: CD40, CD40 (gene 958); test: BSK_LPS_CD40: BioMAP Diversity Plus: LPS Assay for CD40 Biomarker Activity (AID 2283076); settings: primary human HUVEC with PBMC; actives raise or lower the signal
In short: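 Cells were dosed, incubated 24 h, then assayed for CD40 by ELISA. Gain or loss of signal was analysed relative to DMSO controls. The culture paired human umbilical vein endothelium with peripheral blood mononuclear cells.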

[8] = read-out: Interleukin-8 (IL8), CXCL8 (gene 3576); test: BSK_LPS_IL8: BioMAP Diversity Plus: LPS Assay for Interleukin-8 (IL8) Biomarker Activity (AID 2283078); settings: primary human HUVEC with PBMC; actives raise or lower the signal
In short: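 Readout is IL-8 by ELISA, taken 24 h after compounds were added to LPS-stimulated endothelial/PBMC co-cultures. Both increases and decreases relative to DMSO control were scored through bidirectional fitting.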

[9] = BSK_LPS_SRB: Viability Assessment in the BioMAP Diversity Plus: LPS Assay (AID 2283079); settings: primary human HUVEC with PBMC;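 further: total protein by sulforhodamine B absorbance as a cytotoxicity measure; measured one day after compound addition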
In short: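 Readout is SRB absorbance at 560 nm (0.1% stain, TCA-fixed parallel cultures) as a total-protein cytotoxicity measure. Cells: primary human umbilical vein endothelium plus peripheral blood mononuclear cells, 24 h after chemical exposure; DMSO served as baseline.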

[10] = read-out: Interleukin-1 alpha (IL1a), IL1A (gene 3552); test: BSK_LPS_IL1a: BioMAP Diversity Plus: LPS Assay for Interleukin-1 alpha (IL1a) Biomarker Activity (AID 2283080); settings: primary human HUVEC with PBMC; actives raise or lower the signal
In short: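 ELISA read-out of IL-1 alpha from a human primary vascular co-culture (endothelium plus PBMC) under LPS, sampled 24 hours post-dosing. Activity was fitted in both directions relative to DMSO controls.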

[11] = read-out: Monocyte Chemoattractant Protein-1 (MCP1), CCL2 (gene 6347); test: BSK_LPS_MCP1: BioMAP Diversity Plus: LPS Assay for Monocyte Chemoattractant Protein-1 (MCP1) Biomarker Activity (AID 2283081); settings: primary human HUVEC with PBMC; actives raise or lower the signal
In short: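 Human endothelial–PBMC co-cultures were dosed with chemical, then LPS-driven MCP-1 levels were quantified by ELISA at 24 h. Activity in either direction was fitted versus DMSO negative control.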

[12] = BSK_LPS_PGE2: BioMAP Diversity Plus: LPS Assay for Prostaglandin E2 (PGE2) Biomarker Activity (AID 2283082); settings: primary human HUVEC with PBMC; actives raise or lower the signal
In short: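 ELISA read-out of PGE2 from human umbilical vein endothelial cells co-cultured with peripheral blood mononuclear cells under LPS, 24 h post-dose. Gain or loss of signal scored relative to DMSO baseline.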

[13] = read-out: Tissue Factor, F3 (gene 2152); test: BSK_LPS_TissueFactor: BioMAP Diversity Plus: LPS Assay for Tissue Factor Biomarker Activity (AID 2283084); settings: primary human HUVEC with PBMC; actives raise or lower the signal
In short: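 ELISA signal for cell-surface Tissue Factor (CD142) was read 24 h after compound dosing of an LPS-stimulated human endothelial–PBMC primary co-culture. Gain or loss of signal was scored relative to DMSO.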

[14] = read-out: Tumor necrosis factor (Homo sapiens) (UniProt P01375); test: BSK_LPS_TNFa: BioMAP Diversity Plus: LPS Assay for Tumour Necrosis Factor alpha (TNFa) Biomarker Activity (AID 2283085); settings: primary human HUVEC with PBMC; actives raise or lower the signal
In short: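 HUVEC/PBMC co-culture, LPS-stimulated; 24 h post-dose; TNFa by ELISA; gain or loss of signal fitted bidirectionally vs DMSO baseline.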

[15] = read-out: Vascular cell adhesion molecule 1 (VCAM1), VCAM1 (gene 7412); test: BSK_LPS_VCAM1: BioMAP Diversity Plus: LPS Assay for Vascular cell adhesion molecule 1 (VCAM1) Biomarker Activity (AID 2283086); settings: primary human HUVEC with PBMC; actives raise or lower the signal
In short: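 ELISA read-out of VCAM-1 at 24 h post-dosing in an LPS-driven HUVEC/PBMC primary human co-culture; gain or loss of signal fitted bidirectionally against DMSO baseline. Cytotoxicity tracked in parallel cultures by SRB total-protein staining.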

[16] = read-out: CD38, CD38 (gene 952); test: BSK_SAg_CD38: BioMAP Diversity Plus: SAg Assay for CD38 Biomarker Activity (AID 2283087); settings: primary human HUVEC with PBMC; actives raise or lower the signal
In short: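 Measures CD38 on a human endothelial/PBMC co-culture driven by SEB and TSST-1, 24 h after compound exposure, using ELISA with fluorescence detection; DMSO defines baseline for bidirectional curve fitting.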

[17] = read-out: CD40, CD40 (gene 958); test: BSK_SAg_CD40: BioMAP Diversity Plus: SAg Assay for CD40 Biomarker Activity (AID 2283088); settings: primary human HUVEC with PBMC; actives raise or lower the signal
In short: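 Compounds were dosed onto a human primary endothelial–PBMC co-culture, and after 24 h CD40 was quantified by ELISA using a fluorescence signal. Activity in either direction was fitted relative to DMSO.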

[18] = read-out: CD69, CD69 (gene 969); test: BSK_SAg_CD69: BioMAP Diversity Plus: SAg Assay for CD69 Biomarker Activity (AID 2283089); settings: primary human HUVEC with PBMC; actives raise or lower the signal
In short: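 Values derive from bidirectional fitting relative to DMSO vehicle. Cells: umbilical vein endothelium plus peripheral blood mononuclear cells, treated 24 h before fluorescent ELISA for CD69.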

[19] = read-out: E-selectin (Homo sapiens) (UniProt P16581); test: BSK_LPS_Eselectin: BioMAP Diversity Plus: LPS Assay for Eselectin Biomarker Activity (AID 2283077); settings: primary human HUVEC with PBMC; actives raise or lower the signal
In short: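 Primary human vascular co-culture (endothelium plus PBMC) was dosed with chemical, then E-selectin quantified by ELISA at 24 h. Endpoint values derive from bidirectional curve fitting relative to DMSO.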

[20] = read-out: Macrophage colony-stimulating factor (MCSF), CSF1 (gene 1435); test: BSK_LPS_MCSF: BioMAP Diversity Plus: LPS Assay for Macrophage colony-stimulating factor (MCSF) Biomarker Activity (AID 2283083); settings: primary human HUVEC with PBMC; actives raise or lower the signal
In short: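 ELISA readout of M-CSF after 24 h compound exposure in a human endothelial/PBMC co-culture. Activity, in either direction, is fitted relative to DMSO vehicle.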

Measured: outcome

Sequence of Tumor necrosis factor (Homo sapiens) (P01375 whole entry, looked up): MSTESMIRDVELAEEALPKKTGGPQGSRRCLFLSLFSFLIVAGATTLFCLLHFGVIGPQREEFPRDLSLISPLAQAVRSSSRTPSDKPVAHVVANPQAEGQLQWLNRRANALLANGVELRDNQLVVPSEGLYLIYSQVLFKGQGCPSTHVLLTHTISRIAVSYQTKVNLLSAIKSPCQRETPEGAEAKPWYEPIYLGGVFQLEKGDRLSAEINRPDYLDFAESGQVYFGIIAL
Sequence of E-selectin (Homo sapiens) (P16581 whole entry, looked up): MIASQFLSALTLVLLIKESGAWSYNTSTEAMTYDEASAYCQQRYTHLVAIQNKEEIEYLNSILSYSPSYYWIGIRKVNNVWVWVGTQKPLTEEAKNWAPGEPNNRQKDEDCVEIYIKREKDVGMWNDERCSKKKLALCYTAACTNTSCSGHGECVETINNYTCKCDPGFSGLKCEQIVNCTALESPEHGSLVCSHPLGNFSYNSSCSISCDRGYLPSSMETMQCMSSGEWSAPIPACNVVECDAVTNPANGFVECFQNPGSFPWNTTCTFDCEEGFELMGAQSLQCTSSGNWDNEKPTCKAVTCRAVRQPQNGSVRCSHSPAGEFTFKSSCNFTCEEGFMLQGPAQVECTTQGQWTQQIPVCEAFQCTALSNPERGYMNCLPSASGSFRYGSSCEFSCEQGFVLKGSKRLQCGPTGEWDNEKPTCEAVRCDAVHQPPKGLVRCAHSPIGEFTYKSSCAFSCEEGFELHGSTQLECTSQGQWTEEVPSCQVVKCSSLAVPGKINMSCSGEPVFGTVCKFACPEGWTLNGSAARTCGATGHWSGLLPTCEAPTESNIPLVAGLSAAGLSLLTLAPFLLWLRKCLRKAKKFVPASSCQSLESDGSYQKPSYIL

CC(Cc1ccc(OCC(=O)O)cc1)NCC(O)c1csc(C(F)(F)F)n1 (centres undefined)
not listed: [19] | [20]
inactive: all other assays above

O=C(O)C=CC(F)(C(F)(F)F)C(F)(F)F
not listed: [3] | [20]
inactive: all other assays above

OCC(F)(F)OC(F)(F)C(F)(F)OC(F)(F)CO
not listed: [3] | [19]
inactive: all other assays above
